Read-out in assay [1]: Urokinase-type plasminogen activator receptor (uPAR), PLAUR (gene 5329)
Description: BSK_4H_uPAR: BioMAP Diversity Plus: 4H Assay for Urokinase-type plasminogen activator receptor (uPAR) Biomarker Activity (AID 2283030). The following applies: primary human endothelial cells (HUVEC); actives raise or lower the signal. Summed up:
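Endpoint derived via bidirectional curve fitting against DMSO baseline; readout was ELISA detection of uPAR on umbilical vein endothelial cells at 24 h post-treatment, with SRB-stained parallel cultures assessing cytotoxicity.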

Read-out in assay [2]: Vascular endothelial growth factor receptor 2 (Homo sapiens) (UniProt P35968)
Description: BSK_4H_VEGFRII: BioMAP Diversity Plus: 4H Assay for Vascular endothelial growth factor receptor 2 (VEGFR2) Biomarker Activity (AID 2283031). The following applies: primary human endothelial cells (HUVEC); actives raise or lower the signal. The gist of the method: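 In this multiplexed HUVEC system, biomarker ELISA was performed after 24 h chemical exposure. Parallel SRB staining (TCA fixation, 560 nm) tracked cytotoxicity; DMSO served as baseline.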

Read-out in assay [3]: Human Leukocyte Antigen - DR isotype (HLADR), HLA-DRA (gene 3122)
Description: BSK_BE3C_HLADR: BioMAP Diversity Plus: BE3C Assay for Human Leukocyte Antigen - DR isotype (HLADR) Biomarker Activity (AID 2283032). The following applies: primary human bronchial epithelial cells; actives raise or lower the signal. The gist of the method:
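ELISA read-out of HLA-DR on human lung bronchial epithelial primary cells, measured 24 h post-dosing. Both increases and decreases were scored relative to DMSO vehicle.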

Read-out in assay [4]: Vascular cell adhesion molecule 1 (VCAM1), VCAM1 (gene 7412)
Nature of the assay: BSK_4H_VCAM1: BioMAP Diversity Plus: 4H Assay for Vascular cell adhesion molecule 1 (VCAM1) Biomarker Activity (AID 2283033).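 Note: cell-surface VCAM-1 protein measured by ELISA.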 The conditions noted are these: primary human endothelial cells (HUVEC); actives raise or lower the signal. Summed up: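 ELISA read-out of VCAM-1 on human umbilical vein endothelium 24 hours after chemical dosing; gain or loss of signal was fitted relative to DMSO, with sulforhodamine B staining of parallel cultures flagging overt cytotoxicity.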

Read-out in assay [5]: Interferon-gamma inducible Protein 10 (IP10), CXCL10 (gene 3627)
Description: BSK_BE3C_IP10: BioMAP Diversity Plus: BE3C Assay for Interferon-gamma inducible Protein 10 (IP10) Biomarker Activity (AID 2283034). The following applies: primary human bronchial epithelial cells; actives raise or lower the signal. The gist of the method: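 Chemical is dosed onto human lung bronchial epithelial primary cells, cultures are incubated 24 h, and IP-10 is then quantified by ELISA. Gain or loss of signal is fitted in both directions relative to DMSO.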

Read-out in assay [6]: Monokine induced gamma interferon (MIG), CXCL9 (gene 4283)
Nature of the assay: BSK_BE3C_MIG: BioMAP Diversity Plus: BE3C Assay for Monokine induced gamma interferon (MIG) Biomarker Activity (AID 2283035). The following applies: primary human bronchial epithelial cells; actives raise or lower the signal. The gist of the method: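 Primary human bronchial epithelial cells treated for 24 h; MIG levels measured by ELISA, fitted bidirectionally versus DMSO. Parallel SRB total-protein staining assessed cytotoxicity.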

Read-out in assay [7]: urokinase plasminogen activator (uPA), PLAU (gene 5328)
Description: BSK_BE3C_uPA: BioMAP Diversity Plus: BE3C Assay for urokinase plasminogen activator (uPA) Biomarker Activity (AID 2283038).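 Note: uPA protein level quantified by ELISA in cell cultures; uPA read one day after compound addition.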 The following applies: primary human bronchial epithelial cells; actives raise or lower the signal. Summed up:
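Using confluent primary human lung bronchial epithelial cultures, we dosed chemicals, waited 24 h, then ran a uPA ELISA, fitting bidirectionally against DMSO.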

Read-out in assay [8]: Urokinase-type plasminogen activator receptor (uPAR), PLAUR (gene 5329)
Description: BSK_BE3C_uPAR: BioMAP Diversity Plus: BE3C Assay for Urokinase-type plasminogen activator receptor (uPAR) Biomarker Activity (AID 2283039).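 Note: cells exposed to compound for one day before measurement.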 The following applies: primary human bronchial epithelial cells; actives raise or lower the signal. Summed up: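 Human bronchial epithelial primary cells; chemical exposure 24 h; uPAR by ELISA; bidirectional fit vs DMSO control.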

Read-out in assay [9]: Interleukin-6 (IL6), IL6 (gene 3569)
Description: BSK_CASM3C_IL6: BioMAP Diversity Plus: CASM3C Assay for Interleukin-6 (IL6) Biomarker Activity for (AID 2283040). The following applies: primary human coronary artery smooth muscle cells; actives raise or lower the signal.

Read-out in assay [10]: Tissue plasminogen activator (tPA), PLAT (gene 5327)
Description: BSK_BE3C_tPA: BioMAP Diversity Plus: BE3C Assay for Tissue plasminogen activator (tPA) Biomarker Activity (AID 2283041).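 Note: tPA level quantified by ELISA one day after compound addition.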 The conditions noted are these: primary human bronchial epithelial cells; actives raise or lower the signal. Summed up:
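Primary human lung bronchial epithelial cultures receive test chemical; after 24 h, tPA is quantified by ELISA, and gain or loss of signal is fitted bidirectionally relative to DMSO baseline.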

Read-out in assay [11]: Interleukin-8 (IL8), CXCL8 (gene 3576)
Nature of the assay: BSK_CASM3C_IL8: BioMAP Diversity Plus: CASM3C Assay for Interleukin-8 (IL8) Biomarker Activity (AID 2283042).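 Note: IL-8 protein level quantified by ELISA.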 The conditions noted are these: primary human coronary artery smooth muscle cells; actives raise or lower the signal.

Read-out in assay [12]: Human Leukocyte Antigen - DR isotype (HLADR), HLA-DRA (gene 3122)
Description: BSK_CASM3C_HLADR: BioMAP Diversity Plus: CASM3C Assay for Human Leukocyte Antigen - DR isotype (HLADR) Biomarker Activity (AID 2283043).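 Note: cell-surface HLA-DR protein level quantified by ELISA.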 The following applies: primary human coronary artery smooth muscle cells; actives raise or lower the signal.

Read-out in assay [13]: Macrophage colony-stimulating factor (MCSF), CSF1 (gene 1435)
Description: BSK_CASM3C_MCSF: BioMAP Diversity Plus: CASM3C Assay for Macrophage colony-stimulating factor (MCSF) Biomarker Activity (AID 2283044).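 Note: M-CSF protein amount quantified by ELISA after 24 h exposure.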 The following applies: primary human coronary artery smooth muscle cells; actives raise or lower the signal.

Read-out in assay [14]: Low-density lipoprotein receptor (LDLR), LDLR (gene 3949)
Description: BSK_CASM3C_LDLR: BioMAP Diversity Plus: CASM3C Assay for Low-density lipoprotein receptor (LDLR) Biomarker Activity (AID 2283045).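 Note: LDLR protein level on the cell surface quantified by ELISA.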 The following applies: primary human coronary artery smooth muscle cells; actives raise or lower the signal.

Read-out in assay [15]: Monocyte Chemoattractant Protein-1 (MCP1), CCL2 (gene 6347)
Description: BSK_CASM3C_MCP1: BioMAP Diversity Plus: CASM3C Assay for Monocyte Chemoattractant Protein-1 (MCP1) Biomarker Activity (AID 2283046).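 Note: MCP-1 level quantified by ELISA 24 h after dosing.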 The conditions noted are these: primary human coronary artery smooth muscle cells; actives raise or lower the signal.

Assay [16] in a line: BSK_CASM3C_Proliferation: Cell Proliferation Assessment in the BioMAP Diversity Plus: CASM3C Assay (AID 2283047).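 Note: sulforhodamine B total protein stain as relative cell number at 560 nm; sub-confluent cells exposed 48 h before staining; fitted both ways against DMSO so gain or loss of cell number.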 The conditions noted are these: primary human coronary artery smooth muscle cells.
Read-out in assay [17]: Monokine induced gamma interferon (MIG), CXCL9 (gene 4283)
Nature of the assay: BSK_CASM3C_MIG: BioMAP Diversity Plus: CASM3C Assay for Monokine induced gamma interferon (MIG) Biomarker Activity (AID 2283048). The following applies: primary human coronary artery smooth muscle cells; actives raise or lower the signal.

Read-out in assay [18]: serum amyloid A (SAA), SAA1 (gene 6288)
Description: BSK_CASM3C_SAA: BioMAP Diversity Plus: CASM3C Assay for serum amyloid A (SAA) Biomarker Activity (AID 2283049).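 Note: SAA protein level quantified by ELISA.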 The conditions noted are these: primary human coronary artery smooth muscle cells; actives raise or lower the signal.

Read-out in assay [19]: Transforming growth factor beta 1 (TGFb1), TGFB1 (gene 7040)
Description: BSK_BE3C_TGFb1: BioMAP Diversity Plus: BE3C Assay for Transforming growth factor beta 1 (TGFb1) Biomarker Activity (AID 2283036;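 note: TGF-b1 protein level measured by ELISA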). The conditions noted are these: primary human bronchial epithelial cells; actives raise or lower the signal. The gist of the method: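 Primary human lung bronchial epithelial cells; compound exposure 24 h; TGF-b1 by ELISA; bidirectional fit, DMSO baseline. Parallel SRB total-protein staining for cytotoxicity.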

Read-out in assay [20]: Plasminogen activator inhibitor-1 (PAI1), SERPINE1 (gene 5054)
Description: BSK_BE3C_PAI1: BioMAP Diversity Plus: BE3C Assay for Plasminogen activator inhibitor-1 (PAI1) Biomarker Activity (AID 2283037). The conditions noted are these: primary human bronchial epithelial cells; actives raise or lower the signal. Summed up:
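Primary human lung bronchial epithelial cells; chemical dosing; 24 h; PAI-1 measured by ELISA; bidirectional fit referenced to DMSO as negative control.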

The structures appear in SMILES notation. Where “and” joins values, the source holds several entries; their conditions need not be identical. Equal entries are not always repeated. Calls of active or inactive are those of the source. Rule for the calls: active = hit-call score of the fitted dose curve at least 0.9, where 1 is the maximum; inactive = score below 0.9.

In the case of `C=C(F)C(=O)OC(C(F)(F)F)C(F)(F)F`, the outcome in [1], in [2], in assay [3], in [4], in [5] and in assay [6] was inactive. Besides, the result in assay [7], in [8], in assay [9], in assay [10], in assay [11] and in [12] was inactive. Moreover, the result in [13], in assay [14], in assay [15], in [16], in assay [17] and in [18] was inactive.

As a reminder, the AC50 is the concentration at which the activity in the assay is half-maximal. As for `O=C(O)C(F)(F)C(F)(F)C(F)(F)C(F)(F)C(F)(F)C(F)(F)C(F)(F)C(F)F`, the outcome in [1], in [2], in assay [4], in [6], in assay [7] and in [8] was inactive. The result in [9], in assay [10], in assay [11], in [12], in [13] and in [14] was inactive. Further, the outcome in [15], in assay [16], in [17] and in assay [18] was inactive. For the same compound, the AC50 in [3] is 12.5 µM (active) and 3.23 µM (active); in assay [5], 30 µM (active) and 38.3 µM (active).

`CC1=CC(C)C(C=O)C(C)C1` (stereo not given) (tested in a mixture with another compound): the outcome in assay [1], in assay [2], in [3], in [4], in assay [5] and in assay [6] was inactive. In addition, the outcome in assay [19], in assay [7], in [8], in assay [9], in assay [10] and in assay [11] was inactive. Besides, the outcome in [12], in assay [13], in [14], in assay [15], in [16] and in assay [17] was inactive. For the same compound, the result in [18] was inactive.

`CCCCN(CCO)CCO`: the result in assay [1], in assay [2], in assay [3], in [4], in assay [5] and in [6] was inactive. Further, the outcome in assay [7], in assay [8], in assay [9], in assay [10], in assay [11] and in assay [12] was inactive. Besides, the result in [13], in assay [14], in assay [15], in assay [16], in assay [17] and in [18] was inactive.

As for `CC(C)CCCC(C)(C)O`, the result in assay [1], in assay [2], in [3], in assay [4], in assay [5] and in [6] was inactive. The result in assay [7], in assay [8], in assay [9], in assay [10], in assay [11] and in [12] was inactive. Also, the result in assay [13], in [14], in assay [15], in assay [16], in assay [17] and in assay [18] was inactive.

Regarding `O=S(=O)(O)C(F)(F)C(F)(F)OC(F)(F)C(F)(F)F`, the result in [1], in assay [2], in [3], in assay [4], in assay [5] and in assay [6] was inactive. Besides, the result in [20], in assay [7], in assay [8], in assay [9], in assay [10] and in assay [11] was inactive. Besides, the result in assay [12], in assay [13], in [14], in assay [15], in assay [16] and in assay [17] was inactive. Moreover, the AC50 in [18] is 44.9 µM (active) and 20 µM (active).

(Values after PubChem BioAssay (EPA / NIEHS).)
